Assay [1] can be described thus: qHTS profiling of the MIPE4 collection as inhibitors of Plasmodium falciparum (3D7) proliferation (AID 743344).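 Also: scaled between DMSO vehicle wells and 0.29 µM artemisinin as full inhibition.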 The following applies: P. falciparum 3D7 in erythrocytes, SYBR Green DNA fluorescence, 72 h; at 28.5 µM. In a few lines: (§1)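 Parasite DNA was quantified by SYBR Green I fluorescence (ex 485, em 535 nm) after overnight lysis in saponin/Triton buffer at room temperature. Cultures at 0.3% parasitemia and 2.5% hematocrit were first exposed to compound for 72 h at 37 C; signals were normalised to artemisinin (0.29 uM) and vehicle wells.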
(In general: qHTS replaces the single test concentration by a dilution series.)

The nature of assay [2]: qHTS profiling of the MIPE4 collection as inhibitors of Plasmodium falciparum (DD2) proliferation (AID 743345). The following applies: P. falciparum Dd2 in erythrocytes, SYBR Green DNA, 72 h; at 28.5 µM unless noted. The gist of the method: as §1
Assay [3] can be described thus: qHTS profiling of the MIPE4 collection as inhibitors of Plasmodium falciparum (DD2) proliferation (Rep 2) (AID 743346). The note with it: P. falciparum Dd2 in erythrocytes, SYBR Green DNA, 72 h; at 28.5 µM. In a few lines: as §1
A short description of assay [4]: qHTS profiling of the MIPE4 collection as inhibitors of Plasmodium falciparum (HB3) proliferation (AID 743347).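 Also: plate controls were DMSO vehicle wells for no effect and artemisinin wells for full effect.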 The following applies: P. falciparum HB3 in erythrocytes, SYBR Green DNA, 72 h; at 28.5 µM. The gist of the method:
as §1

Regarding `N#C[C@H](O[C@@H]1O[C@H](CO[C@@H]2O[C@H](CO)[C@H](O)[C@H](O)[C@H]2O)[C@H](O)[C@H](O)[C@H]1O)c1ccccc1`, in assay [1], the parasite growth, % of DMSO control is 61.2%. The compound further gave a parasite growth remaining, % of DMSO control (lower = more inhibition) in assay [2] of 17.6%. Also, the parasite growth, % of control (lower = inhibition) in assay [3] amounted to 37.7%. Further, the growth, % of control in assay [4] turned out to be 60.6%.
On the same counts, the results for `CCCC[N+]1(C)[C@H]2CC(OC(=O)[C@H](CO)c3ccccc3)C[C@H]1[C@H]1O[C@H]12` (some centres undefined) are 98.9%, 100%, 86.4% and 52.3%.
`C[C@H]([C@H](O)CCC(C)(C)O)[C@H]1CC[C@@]2(O)C3=CC(=O)[C@@H]4C[C@@H](O)[C@@H](O)C[C@]4(C)[C@@H]3CC[C@]12C` came in with a parasite growth, % of DMSO control in assay [1] of 93.7%. For the same compound, in assay [2], the parasite growth remaining, % of DMSO control (lower = more inhibition) is 99.4%. In addition, the parasite growth, % of control (lower = inhibition) in assay [3] is 93.3%. In assay [4], this compound came in with a growth, % of control of 59%.
On the same counts, the results for `O=C(N[C@@H](COc1ccc2[nH]c(=O)[nH]c2c1)c1ccccc1)c1cccn(Cc2ccc(F)c(F)c2)c1=O` are 50.5%, 85.6%, 75.9% and 63.1%.
For the compound `O=C(Oc1ccc([N+](=O)[O-])cc1)N1CCN(Cc2cccc(Oc3ccccc3)c2)CC1`, the parasite growth, % of DMSO control in assay [1] was found to be 95.8%. Moreover, the parasite growth remaining, % of DMSO control (lower = more inhibition) in assay [2] was found to be 92.5%. Besides, the parasite growth, % of control (lower = inhibition) in assay [3] was determined as 181%. In addition, the growth, % of control in assay [4] came to 96.4%.
As to `O=C(Nc1ccncc1)C(=O)c1cn(Cc2ccc(Cl)cc2)c2ccccc12`, the parasite growth, % of DMSO control in assay [1] came out at 91%. This compound gave a parasite growth remaining, % of DMSO control (lower = more inhibition) in assay [2] of 85.2%. Besides, the parasite growth, % of control (lower = inhibition) in assay [3] was 81.4%. The same compound had a growth, % of control in assay [4] of 78.4%.
On the same counts, the results for `COC[C@H]1OC(=O)c2coc3c2[C@@]1(C)C1=C(C3=O)[C@@H]2CC[C@H](O)[C@@]2(C)C[C@@H]1OC(C)=O` are 93.1%, 83.2%, 79.7% and 48.8%.
On the same counts, the results for `N=c1c2c(-c3ccccc3)c(-c3ccccc3)n(Cc3ccccc3)c2ncn1C1CCC(O)CC1` (centres undefined) are 10.7%, 9.02%, 12.7% and 9.68%.
On the same counts, the results for `CC=C(C)C(=O)N[C@@H](c1ccccc1)[C@@H](O)C(=O)O[C@H]1C[C@@]2(O)[C@@H](OC(=O)c3ccccc3)[C@@H]3[C@]4(OC(C)=O)CO[C@@H]4C[C@H](O)[C@@]3(C)C(=O)[C@H](OC(C)=O)C(=C1C)C2(C)C` are 4.24%, 14%, 15.6% and 6.33%.
As to `C[C@H]1CCCC=CC2C[C@H](O)C[C@@H]2[C@H](O)C=CC(=O)O1` (some centres undefined), the parasite growth, % of DMSO control in assay [1] was 4.99%. Moreover, the parasite growth remaining, % of DMSO control (lower = more inhibition) in assay [2] was 9.17%. For the same compound, the parasite growth, % of control (lower = inhibition) in assay [3] came to 9.15%. This compound also registered a growth, % of control in assay [4] of 2.99%.
On the same counts, the results for `Cc1ccccc1-n1c(Cn2ncc3c(N)ncnc32)nc2cccc(C)c2c1=O` are 48.8%, 94.1%, 37% and 53.3%.

Values taken from PubChem BioAssay (NCATS).
